This passage reports outcome and AC50 results from PubChem BioAssay (EPA / NIEHS).

SMILES strings stand for the structures. The source made the active and inactive calls. How the source made its calls: active means hit-call score of the fitted dose curve at least 0.9, where 1 is the maximum; inactive means score below 0.9.

Common to all, as to conditions: mRNA level, 48 h; actives raise or lower the signal
Read-out in assay [1]: Cytochrome P450 (CYP24A1), CYP24A1 (gene 1591)
The assay is described as follows: LTEA_HepaRG_CYP24A1: Life Technologies and Expression Analysis (LTEA) Assay for Cytochrome P450 (CYP24A1) using HepaRG (AID 2283478). The procedure, abridged:
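HepaRG, 48 h chemical exposure, 8-pt half-log CRC from 100 uM, 0.5% DMSO vehicle, duplicates. Endpoint: CYP24A1 mRNA by Fluidigm TaqMan qRT-PCR, normalized ACTB/GAPDH/POLR2A; gain/loss fit vs DMSO.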

Read-out in assay [2]: Cytochrome P450 (CYP1A2), CYP1A2 (gene 1544)
The assay is described as follows: LTEA_HepaRG_CYP1A2: Life Technologies and Expression Analysis (LTEA) Assay for Cytochrome P450 (CYP1A2) using HepaRG (AID 2283479). The procedure, abridged:
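CYP1A2 transcript induction or loss, quantified by Fluidigm qRT-PCR against three housekeeping genes, was fitted bidirectionally against 0.5% DMSO controls. Human HepaRG cells received eight half-log concentrations from 100 uM over 48 h.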

Read-out in assay [3]: cysteine-aspartic acid protease (CASP8), CASP8 (gene 841)
Description: LTEA_HepaRG_CASP8: Life Technologies and Expression Analysis (LTEA) Assay for cysteine-aspartic acid protease (CASP8) using HepaRG (AID 2283480). The procedure, abridged:
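HepaRG, 48 h exposure, duplicate wells; 8 conc, half-log from 100 uM, 0.5% DMSO. Serum-free induction medium. CASP8 mRNA by TaqMan qRT-PCR, norm. ACTB/GAPDH/POLR2A; gain/loss fitted vs DMSO.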

Read-out in assay [4]: Cytochrome P450 (CYP2B6), CYP2B6 (gene 1555)
Description: LTEA_HepaRG_CYP2B6: Life Technologies and Expression Analysis (LTEA) Assay for Cytochrome P450 (CYP2B6) using HepaRG (AID 2283481). The procedure, abridged: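 HepaRG cells plated 48 h, switched to serum-free induction medium, then dosed 48 h (8 points, half-log from 100 uM, 0.5% DMSO). RNA isolated; CYP2B6 expression measured by qRT-PCR; gain or loss fitted relative to DMSO.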

Read-out in assay [5]: Cytochrome P450 2C19 (Homo sapiens) (UniProt P33261)
The assay is described as follows: LTEA_HepaRG_CYP2C19: Life Technologies and Expression Analysis (LTEA) Assay for CYP2C19 using HepaRG (AID 2283482). The procedure, abridged:
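Transcript levels of CYP2C19 were quantified by qRT-PCR after HepaRG cells were treated for 48 hours with test chemicals up to 100 uM (eight half-log concentrations, 0.5% DMSO vehicle). Gain or loss of signal was fitted relative to DMSO.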

Read-out in assay [6]: CYP2C8 (gene 1558)
Description: LTEA_HepaRG_CYP2C8: Life Technologies and Expression Analysis (LTEA) Assay for CYP2C8 using HepaRG (AID 2283483). A digest of the protocol:
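CYP2C8 mRNA induction or loss, by qRT-PCR normalized to ACTB/GAPDH/POLR2A, is read in HepaRG cells after 48 h treatment. Concentrations run from 100 uM down in half-log dilutions, with 0.5% DMSO as vehicle and baseline.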

Read-out in assay [7]: CYP2C9 (gene 1559)
Description: LTEA_HepaRG_CYP2C9: Life Technologies and Expression Analysis (LTEA) Assay for CYP2C9 using HepaRG (AID 2283484). The procedure, abridged: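 Cells plated 48 h, switched to serum-free induction medium, then treated in duplicate for 48 h at eight concentrations (max 100 uM, 0.5% DMSO). RNA then analysed by qRT-PCR for CYP2C9; curves fitted in both directions relative to DMSO.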

Read-out in assay [8]: CYP2E1 (gene 1571)
The assay is described as follows: LTEA_HepaRG_CYP2E1: Life Technologies and Expression Analysis (LTEA) Assay for CYP2E1 using HepaRG (AID 2283485). A digest of the protocol:
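HepaRG cells, plated 48 h, then exposed 48 h in serum-free induction medium to eight half-log concentrations from 100 uM in 0.5% DMSO, duplicate. CYP2E1 mRNA by qRT-PCR, normalized to ACTB/GAPDH/POLR2A; bidirectional fit versus DMSO.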

Read-out in assay [9]: CYP4A11 (gene 1579)
The assay is described as follows: LTEA_HepaRG_CYP4A11: Life Technologies and Expression Analysis (LTEA) Assay for CYP4A11 using HepaRG (AID 2283486). A digest of the protocol: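 HepaRG, 48 h chem exposure, 8 conc (100 uM top, half-log), 0.5% DMSO vehicle; qRT-PCR readout, housekeeping-gene normalized; bidirectional curve fit vs DMSO baseline.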

Read-out in assay [10]: Pro-epidermal growth factor (Homo sapiens) (UniProt P01133)
Description: LTEA_HepaRG_EGF: Life Technologies and Expression Analysis (LTEA) Assay for Epidermal growth factor (EGF) using HepaRG (AID 2283489). The procedure, abridged: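 HepaRG, 48 h dosing, 100 uM top, half-log x8, 0.5% DMSO. Readout: TaqMan qRT-PCR (Fluidigm array), housekeeping-normalized. Gain or loss of signal fit vs DMSO.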

Read-out in assay [11]: Early growth response protein 1 (EGR1) transcription factor, EGR1 (gene 1958)
Description: LTEA_HepaRG_EGR1: Life Technologies and Expression Analysis (LTEA) Assay for Early growth response protein 1 (EGR1) transcription factor using HepaRG (AID 2283490). A digest of the protocol: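 Read-out is EGR1 mRNA level by qRT-PCR, normalized to three housekeeping genes and analysed for gain or loss of signal against 0.5% DMSO. Source cells: human HepaRG, treated 48 h at up to 100 uM in half-log dilutions.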

Read-out in assay [12]: Ezrin (EZR), EZR (gene 7430)
Description: LTEA_HepaRG_EZR: Life Technologies and Expression Analysis (LTEA) Assay for Ezrin (EZR) using HepaRG (AID 2283491). A digest of the protocol: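 Gain or loss of EZR mRNA is scored relative to 0.5% DMSO in human HepaRG cultures treated 48 h with test chemicals in duplicate, eight half-log concentrations from 100 uM.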

Read-out in assay [13]: Cytochrome P450 3A7 (Homo sapiens) (UniProt P24462)
Description: LTEA_HepaRG_CYP3A7: Life Technologies and Expression Analysis (LTEA) Assay for CYP3A7 using HepaRG (AID 2283492). The procedure, abridged: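 Human HepaRG liver cells, 48 h post-plating, switched to serum-free induction medium and exposed in duplicate for 48 h. Dosing: 100 uM top, half-log dilutions, 8 points, 0.5% DMSO vehicle. Read-out: CYP3A7 mRNA, gain or loss fitted against DMSO baseline.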

Read-out in assay [14]: CYP3A5 (gene 1577)
The assay is described as follows: LTEA_HepaRG_CYP3A5: Life Technologies and Expression Analysis (LTEA) Assay for CYP3A5 using HepaRG (AID 2283493). The procedure, abridged: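 HepaRG cells, plated 48 h then in serum-free induction medium, dosed in duplicate for 48 h with eight half-log concentrations up to 100 uM in 0.5% DMSO. Gene mRNA by Fluidigm TaqMan qRT-PCR, normalized to ACTB, GAPDH, POLR2A.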

Read-out in assay [15]: Fatty Acid-Binding Protein 1 (FABP1), FABP1 (gene 2168)
Description: LTEA_HepaRG_FABP1: Life Technologies and Expression Analysis (LTEA) Assay for Fatty Acid-Binding Protein 1 (FABP1) using HepaRG (AID 2283494). The procedure, abridged:
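HepaRG, 48 h post-plating switched to serum-free induction medium, then dosed 48 h (duplicate, 8 pts, ≤100 uM, 0.5% DMSO). RNA → Fluidigm TaqMan qRT-PCR, FABP1 normed to ACTB/GAPDH/POLR2A. Bidirectional curve fit vs DMSO.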

Read-out in assay [16]: Cytochrome P450 4A22 (Homo sapiens) (UniProt Q5TCH4)
The assay is described as follows: LTEA_HepaRG_CYP4A22: Life Technologies and Expression Analysis (LTEA) Assay for Cytochrome P450 4A22 (CYP4A22) using HepaRG (AID 2283495). The procedure, abridged:
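Readout is CYP4A22 transcript induction or loss, quantified by qRT-PCR and normalized to ACTB, GAPDH and POLR2A. Human HepaRG cells receive test chemicals for 48 h at eight half-log concentrations from 100 uM in 0.5% DMSO.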

Read-out in assay [17]: Cytochrome P450 7A1 (Homo sapiens) (UniProt P22680)
The assay is described as follows: LTEA_HepaRG_CYP7A1: Life Technologies and Expression Analysis (LTEA) Assay for Cytochrome P450 7A1 (CYP7A1) using HepaRG (AID 2283496). A digest of the protocol:
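HepaRG cells plated 48 h, then switched to serum-free induction medium and exposed in duplicate for 48 h to 8-point half-log series from 100 uM in 0.5% DMSO. CYP7A1 mRNA by qRT-PCR (TaqMan), normalized to ACTB/GAPDH/POLR2A; bidirectional fit versus DMSO.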

Read-out in assay [18]: Glutathione S-Transferase (GSTA2), GSTA2 (gene 2939)
Description: LTEA_HepaRG_GSTA2: Life Technologies and Expression Analysis (LTEA) Assay for Glutathione S-Transferase (GSTA2) using HepaRG (AID 2283497). A digest of the protocol: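 HepaRG, 48 h dosing, 8-pt half-log CRC from 100 uM, 0.5% DMSO vehicle, n=2; RNA → Fluidigm TaqMan qRT-PCR; GSTA2 vs ACTB/GAPDH/POLR2A; gain/loss fit vs DMSO.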

Chain of Cytochrome P450 3A7 (Homo sapiens) (P24462 whole entry, looked up): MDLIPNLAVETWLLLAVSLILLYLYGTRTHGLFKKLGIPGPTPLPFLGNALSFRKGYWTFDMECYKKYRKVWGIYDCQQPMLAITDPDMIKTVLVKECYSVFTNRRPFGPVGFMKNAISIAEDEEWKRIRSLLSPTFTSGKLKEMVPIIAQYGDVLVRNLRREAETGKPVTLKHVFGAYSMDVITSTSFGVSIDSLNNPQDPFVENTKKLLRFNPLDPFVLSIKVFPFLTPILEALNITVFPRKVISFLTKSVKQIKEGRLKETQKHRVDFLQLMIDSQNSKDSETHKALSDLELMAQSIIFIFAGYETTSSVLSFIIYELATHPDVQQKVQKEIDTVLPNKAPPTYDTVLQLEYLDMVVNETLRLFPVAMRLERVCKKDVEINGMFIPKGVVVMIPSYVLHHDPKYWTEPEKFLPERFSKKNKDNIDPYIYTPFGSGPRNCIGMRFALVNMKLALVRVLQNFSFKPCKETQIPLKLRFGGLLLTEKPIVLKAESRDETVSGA
Chain of Cytochrome P450 2C19 (Homo sapiens) (P33261 whole entry, looked up): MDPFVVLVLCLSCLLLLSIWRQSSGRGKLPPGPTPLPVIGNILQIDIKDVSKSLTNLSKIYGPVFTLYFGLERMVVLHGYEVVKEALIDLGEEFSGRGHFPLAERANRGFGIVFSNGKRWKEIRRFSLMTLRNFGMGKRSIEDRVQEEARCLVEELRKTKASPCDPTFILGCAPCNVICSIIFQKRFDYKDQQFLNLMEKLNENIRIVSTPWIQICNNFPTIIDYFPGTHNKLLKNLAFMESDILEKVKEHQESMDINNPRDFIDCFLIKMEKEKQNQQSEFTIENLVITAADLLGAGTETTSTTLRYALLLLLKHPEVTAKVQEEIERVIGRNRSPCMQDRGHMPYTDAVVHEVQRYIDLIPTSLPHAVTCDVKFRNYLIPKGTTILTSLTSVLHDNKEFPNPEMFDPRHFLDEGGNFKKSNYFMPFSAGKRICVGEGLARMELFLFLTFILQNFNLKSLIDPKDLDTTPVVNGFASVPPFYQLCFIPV

Take `O=C(NO)C1(NS(=O)(=O)c2ccc(Oc3ccc(F)cc3)cc2)CCOCC1`: the outcome in [1], in assay [2], in assay [3], in assay [7], in assay [10] and in [11] was inactive. For the same molecule, the molecule was called inactive in assay [12], in [13], in assay [14] and in assay [17]. Moreover, the concentration at half-maximal activity (AC50) was 11.8 µM (active) in [4]; 12.8 µM (active) in assay [5]; 90.7 µM (active) in assay [6]; 54.4 µM (active) in [8]; 71 µM (active) in assay [9]; 50 µM (active) in assay [15]. Moreover, the half-maximal activity concentration (AC50) in [16] is 68.9 µM (active); in assay [18], 83.5 µM (active).
On to `OC(Cn1cncn1)(Cn1cncn1)c1ccc(F)cc1F`, for which the outcome in [1], in assay [2], in [3], in assay [5], in assay [6] and in assay [7] was inactive. For the same molecule, the call in assay [8], in assay [9], in assay [10], in assay [11], in [12] and in assay [13] was inactive. Besides, the result in [14], in [15], in assay [16], in [17] and in assay [18] was inactive. The AC50 in assay [4] is 27.1 µM (active).
On to `C=CN1CCCC1=O`, for which the result in assay [1], in assay [2], in assay [3], in [4], in [5] and in [6] was inactive. Further, the call in assay [7], in [8], in assay [9], in [10], in assay [11] and in assay [12] was inactive. The molecule was called inactive in [13], in [14], in assay [15], in assay [17] and in assay [18].
As for `CC1(C)C(=O)N(Cl)C(=O)N1Cl`, the result in assay [1], in [3], in [4], in [5], in assay [6] and in [7] was inactive. Moreover, the outcome in assay [8], in assay [9], in [10], in assay [11], in assay [12] and in assay [13] was inactive. Besides, the molecule was classed as inactive in [14], in assay [15], in [17] and in [18]. Further, the AC50 in [2] was 50 µM (active).

Broadly, the AC50 is the concentration giving half of the maximal activity seen.
